In the library only some 11% were active in any assay of this set; here they are far more common.
HCV inhibitor = inhibitors of hepatitis C virus infection. Huh7.5.1 HCVcc-Cre infection, luciferase reporter, 44 h. Potency, µM (doses to about 41.8 µM), without a hit: top-dose activity change, negative = inhibition, hits mostly inhibitors. hit rate 3.4% among 340,000
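Whole-lifecycle infectious HCVcc-Cre system; cells 1,000/well, compound then virus (~0.5 moi) added 4 h after plating, 44 h culture. Luciferase read 15 sec following 15 min substrate incubation, room temp.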
Pf growth 96h = P. falciparum growth inhibition at 96 hour, primary screen for plastid delayed-death inhibitors; P. falciparum luciferase reporter growth, 96 h; Potency, µM (doses to about 28.7 µM), for inactives: at the highest dose activity change, negative = inhibition, hits mostly inhibitors; hit rate 6.9% among 320,000; AID 504834
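Two parasite generations (96 h, 37 C, 5% CO2) of compound exposure in infected erythrocytes (0.05% parasitemia, 2% hematocrit). Luciferase-reporter P. falciparum; decreased luminescence indicates inhibited growth, aimed at apicoplast-acting delayed death.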
AmpC no deterg = blocks E. coli AmpC beta-lactamase in detergent-free assay | AmpC nitrocefin hydrolysis, absorbance 480 nm, 0.0001% Triton | hit rate 0.52% among 330,000 | AID 485341 | Potency, µM (titrated, usually from 57.1 µM), inactives show top-dose activity change, negative = inhibition, usual class: inhibitors;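 further: plate controls were no compound for no effect and no enzyme for full effect; nearly all actives have a fitted effect of over 20% in size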
Target sequence (P00811 whole entry, looked up): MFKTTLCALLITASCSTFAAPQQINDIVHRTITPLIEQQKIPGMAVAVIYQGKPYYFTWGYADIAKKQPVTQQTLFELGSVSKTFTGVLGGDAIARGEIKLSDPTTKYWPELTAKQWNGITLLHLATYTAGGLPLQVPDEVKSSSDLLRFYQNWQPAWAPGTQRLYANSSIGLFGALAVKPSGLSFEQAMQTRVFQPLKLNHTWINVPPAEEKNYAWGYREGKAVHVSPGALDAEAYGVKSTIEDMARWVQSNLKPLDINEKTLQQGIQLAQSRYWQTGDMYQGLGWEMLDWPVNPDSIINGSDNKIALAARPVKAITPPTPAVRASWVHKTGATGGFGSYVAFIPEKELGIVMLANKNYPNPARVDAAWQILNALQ
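AmpC (5.3 nM in the dispensed reagent) in 20 mM phosphate pH 7.0 with 0.01% (detergent screen) or 0.0001% Triton X-100 was preincubated with compounds for 15 min at room temperature. Nitrocefin was then added from an 800 uM solution, and hydrolysis was followed at 480 nm.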
AMA1 RON2 block = inhibitors of Plasmodium falciparum AMA1-RON2 interaction; Potency, µM (titrated, usually from 58.2 µM), without a hit: top-dose activity change, negative = inhibition, hits mostly inhibitors; hit rate 0.2% among 360,000; AlphaScreen AMA1-biotinylated RON2 peptide binding; AID 720542;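 further: 0% = vehicle wells and -100% = peptide control; nearly all actives have a fitted effect of over 45% in size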
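AMA1 (3D7) with his tag at 25 nM final met compounds first, then biotinylated RON2 peptide at 25 nM; detection used donor plus acceptor beads, 10 µg/mL apiece, read by AlphaScreen after 30 min at room temperature.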
Pf growth 48h = P. falciparum growth inhibition at 48 hours (one generation) | Potency, µM (top dose mostly 28.7 µM), for inactives: at the top dose activity change, negative = inhibition, actives largely listed as inhibitors | P. falciparum luciferase growth in erythrocytes, 48 h | hit rate 5.9% among 310,000
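First compound was added to culture medium, then infected red cells at 0.1% parasitemia and 2% hematocrit (final). After incubation at 37 C under 5% CO2, luciferase detection reagent was dispensed and light output recorded.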
AmpC detergent = inhibitors of E. coli AmpC beta-lactamase with detergent. P00811. AmpC hydrolysis of nitrocefin, absorbance 480 nm, 0.01% Triton. hit rate 0.041% among 370,000. Potency, µM (top dose mostly 114 µM), for the others: top-dose activity change, negative = inhibition, most hits filed as inhibitors;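 further: 0% = no-compound wells and -100% = no-enzyme wells; nearly all actives have a fitted effect of over 25% in size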
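20 mM phosphate pH 7.0 + 0.01% (detergent screen) or 0.0001% Triton X-100; 5.3 nM AmpC reagent; cpd preinc 15 min RT; nitrocefin (800 uM stock) to start; A480 q20 s × 4 min; Activity was normalised to no-enzyme and no-compound control wells.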
Starred values were filed as active, the others as inactive; ? = inconclusive; nt = no result shown; [ ] = remark or other dose. The call rests on the fitted dose curve; in most records, active means well fitted curve in the direction sought with a large enough effect; inconclusive means small, poorly fitted or top-dose-only effect, or another doubt; inactive means no such curve, though single readings can be large; an effect the other way counts as inactive or inconclusive. Unless noted, on the % scale 0 is the no-effect control and ±100 the full control effect; potency means the concentration at half of the fitted maximal effect.

SMILES	HCV inhibitor	Pf growth 96h	AmpC no deterg	AMA1 RON2 block	Pf growth 48h	AmpC detergent
COc1ccc(C2C(C(=O)NCc3ccccn3)CCC(=O)N2c2cc(OC)c(OC)c(OC)c2)cc1 (stereo unspecified)	-1.1%	11.7µM*	-2.8%	16.4%	15.0%	1.2%
O=C(CN1C(=O)/C(=C/c2cccc(Br)c2)SC1=S)NCCCN1CCOCC1	9.9%	60.6%	144.8%	42.0%	19.8%	-5.1%
COc1ccc(CNc2ncc(-c3ccc(F)cc3)n2C)c2ccccc12	0.9%	10.4µM*	-24.1%	?	?	-15.8%
O=C(CNCc1cccs1)Nc1ccc(OC(F)(F)F)cc1	30.9%	10.4µM*	0.7%	-13.3%	22.4%	2.8%
CCOC(=O)Cc1csc(NC(=O)Nc2ccc(OC(F)(F)F)cc2)n1	10µM*	9.28µM*	-45.5%	10.5%	11.7µM*	-2.8%
CSc1nnc2c(n1)[nH]c1c(C)cccc12	-18.0%	5.22µM*	-30.9%	-1.9%	8.28µM*	-13.3%
O=C(c1ccc(OC2CCN(C/C=C/c3ccccc3)CC2)cc1)N1CCCCC1	3.3%	1.3%	134.6%	-7.4%	?	1.0%
Cc1nnc(SCCn2c(N(C)Cc3ccccc3)nc3c2c(=O)[nH]c(=O)n3C)s1	4.5%	?	-12.9%	1.1%	nt	-9.4%
COc1ccc2cc(C(=O)NCc3ccc4c(c3)CCN4C(=O)c3ccc(C)cc3)[nH]c2c1	nt	nt	nt	nt	nt	-4.5%
O=c1ccc(-c2ccccc2)nn1Cc1c(F)cccc1Cl	nt	nt	nt	nt	nt	14.0%
COc1cc2c(cc1NC(=O)CSCC(=O)O)oc1ccccc12	-14.5%	-21.2%	-41.6%	-16.8%	5.9%	?
COc1ccc(NC(=O)CCc2c(C)nn(-c3ccc(N4CCOCC4)nn3)c2C)cc1Cl	nt	nt	nt	nt	nt	21.8%
O=C(O)c1ccc(N2CCc3ccccc32)c([N+](=O)[O-])c1	6.3%	-25.9%	-29.9%	-2.7%	11.8%	-15.5%
Cc1ccc(-n2nc(C)c3c(C)cc(=O)n(CC(=O)Nc4cccc(C)c4C)c32)cc1	nt	nt	nt	nt	nt	-1.6%
COCCN(Cc1ccccc1)C(=O)C1CCN(S(=O)(=O)c2ccc3c(c2)OCCO3)CC1	-0.5%	11.7µM*	90.5%	68.2%	?	?
Cc1cc(C)c(NC(=O)C2CCCN(S(=O)(=O)c3c(C)noc3/C=C/N(C)C)C2)c(C)c1 (stereo unspecified)	4.3%	13.1µM*	35.9%	-9.1%	?	-0.1%
COc1cc([C@H]2[C@@H]3CCCC[C@]3(O)CCN2Cc2ccccc2F)ccc1O	-8.2%	11.7µM*	49.0%	-5.1%	?	-12.5%
C=CCN(c1ccccc1OC)S(=O)(=O)c1cccc(C(=O)OCC(=O)N2CCOCC2)c1	13.8%	nt	124.1%	9.0%	nt	nt
Cc1ccc(-n2c(SCC(=O)Nc3ccc4c5c(cccc35)CC4)nc(O)cc2=O)cc1	-21.3%	2.62µM*	-52.1%	67.7%	2.94µM*	-0.3%
CC12CC(NC(=O)N1c1cccc(C(=O)NCc3ccc4c(c3)OCO4)c1)c1cc(Cl)ccc1O2 (stereo unspecified)	25.1µM*	?	6.4%	-10.1%	nt	?
O=C(CCNS(=O)(=O)c1ccc2c(c1)CCCC(=O)N2)NCc1ccc(Cl)cc1	nt	nt	nt	nt	nt	11.1%
Cc1ccc(C)c(N2CCN(c3nc4ccccc4c(=O)n3-c3ccc(Cl)cc3)CC2)c1	nt	nt	nt	nt	nt	-5.8%
Fc1ccc(-c2noc3ncnc(Nc4ccc(F)cc4F)c23)cc1	nt	nt	nt	nt	nt	2.7%
CC[C@@]12C(=O)N(c3cccc(Br)c3)C(=O)N1[C@H](c1ccc(Cl)cc1)[C@@H]1C(=O)N(C3CCCCC3)C(=O)[C@@H]12	-5.6%[8.37 µM]	8.28µM*	69.5%	-8.2%	?	-14.9%
CCC(=O)N1c2ccc(S(=O)(=O)CCC(=O)Nc3ccc(Br)c(C)c3)cc2CC1C (stereo unspecified)	nt	nt	nt	nt	nt	1.5%
SMILES	HCV inhibitor	Pf growth 96h	AmpC no deterg	AMA1 RON2 block	Pf growth 48h	AmpC detergent
COc1cc(OC)c(N(C)S(=O)(=O)c2cccc(C(=O)OCC(=O)N(C)C3CCCCC3)c2)cc1Cl	-26.6%	nt	nt	-5.8%	nt	nt
CCOC(=O)N1CCc2c(sc3c2c(=O)n(-c2ccc(Cl)cc2)c(=O)n3CC(=O)Nc2ccccc2)C1	nt	nt	nt	nt	nt	0.5%
Cc1ccc(C)c(N(C)C(=O)c2cc3c(=O)[nH]c4ccc(C)cc4c3s2)c1	8.91µM*	?	-10.1%	0.2%	10.4µM*	5.4%
Cc1ccc(-n2c(N)c(C(=O)Nc3c(C)n(C)n(-c4ccccc4)c3=O)c3nc4ccccc4nc32)cc1C	10.1%	?	199.9%	nt	10.4µM*	-4.3%
O=C(C1=C[C@@H](c2coc3ccccc3c2=O)C[C@@H](OCc2ccc(CO)cc2)O1)N1CCN(Cc2ccccc2)CC1	?	?	122.1%	0.0%	?	12.0%
C=CCN1CCN(C(c2cccc(OC)c2OC)c2nnnn2CCC(C)C)CC1 (stereo unspecified)	-4.1%	10.0%	187.3%	6.1%	7.38µM*	2.3%
CS(=O)(=O)N1CCc2cc(C(=O)Nc3ccc(S(N)(=O)=O)cc3)ccc21	nt	nt	nt	nt	nt	0.1%
Cc1ccccc1-c1nc(CN2CCC(C(=O)NCCc3ccccc3)CC2)c(C)o1	nt	nt	nt	nt	nt	-13.5%
CCN(CC)c1ccc2cc(-c3nc4sc5c(c4c(=O)[nH]3)CCC(C(C)(C)C)C5)c(=O)oc2c1 (stereo unspecified)	nt	nt	nt	nt	nt	30.8%
COc1cccc(C(=O)N/N=C/C(Br)=C/c2ccccc2)c1	?	-18.6%	-52.8%	-10.4%	13.1µM*	?
O=C1Nc2ccccc2C12Nc1ccccc1-c1nc3ccccc3n12 (stereo unspecified)	?	nt	-32.6%	-3.2%	0.738µM*	?
CCOc1ccccc1N1CCN(CC(=O)Nc2ccccc2C(=O)NC2CC2)CC1	?	?	28.8%	-9.9%	9.28µM*	-4.6%
Cc1ccc(C(=O)N2CCN(c3ccc(NC(=S)NC(=O)c4cccs4)cc3)CC2)cc1	2.24µM*	-14.7%	-23.1%	32.9%	?	5.3%

Compound activity as filed in PubChem BioAssay.
